The results in this text go back to PubChem BioAssay (NCI).

A short description of assay [1]: NCI Yeast Anticancer Drug Screen. Data for the rad50 strain (AID 155).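 Also: 0% = growth of vehicle-only cultures of the same strain.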 As to conditions: S. cerevisiae rad50 strain growth inhibition, stronger effect = higher value. The gist of the method:
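Vehicle-treated cultures provide the reference for the growth inhibition reported for compound-exposed, repair-deficient yeast.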

Assay [2] can be described thus: NCI Yeast Anticancer Drug Screen. Data for the mec2-1 strain (AID 157). As to conditions: S. cerevisiae mec2-1 strain, stronger effect = higher value. The essentials:
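Test agents were screened against the mec2-1 yeast strain, with defined DNA repair or cell cycle alteration. Growth was scored as inhibition against vehicle-only controls.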

Assay [3] is described as follows: NCI Yeast Anticancer Drug Screen. Data for the sgs1 mgt1 strain (AID 161).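 Also: 0% = growth of cultures given vehicle only.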 Conditions: S. cerevisiae sgs1 mgt1 strain, stronger effect = higher value. The gist of the method:
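Read-out: growth inhibition vs vehicle controls. Cells: mutant yeast strain deficient in DNA damage repair.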

Assay [4] in a line: NCI Yeast Anticancer Drug Screen. Data for the cln2 rad14 strain (AID 165).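 Also: 0% = growth equal to vehicle treated cultures.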 As to conditions: S. cerevisiae cln2 rad14 strain, stronger effect = higher value. The gist of the method:
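Growth of compound-exposed yeast (cln2 rad14 genotype) measured and expressed as inhibition relative to vehicle.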

Assay [5] can be described thus: NCI Yeast Anticancer Drug Screen. Data for the bub3 strain (AID 167). As to conditions: S. cerevisiae bub3 mutant strain, stronger effect = higher value. The gist of the method:
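Mutant yeast screening strain plus compound; vehicle-treated cultures serve as the 0% inhibition reference.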

A short description of assay [6]: NCI Yeast Anticancer Drug Screen. Data for the mlh1 rad18 strain (AID 175). As to conditions: S. cerevisiae mlh1 rad18 strain growth inhibition, stronger effect = higher value. The essentials: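 In this whole-cell yeast screen, a strain with altered DNA damage repair is challenged with compound, and its growth is measured against matched vehicle-treated controls.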
Where [7] appears, read: at 5.0 µM (retest, dose inferred, filed as 0.5).
The mark [8] stands for this setting: at 50.0 µM (retest, dose inferred, filed as 5.0).

This is part of a sample that, as a whole, favours compounds with a hit. Of some 79,000 tested, about 15% had one in any assay. Values without a mark were called inactive. The source made the active and inactive calls. Rule as the data show it: active = growth inhibition above about 70%; inactive = the rest.

Turning to `OC(CC(O)(C(F)(F)Cl)C(F)(F)Cl)c1ccccc1` (configuration not stated), the growth inhibition in assay [1] (setting [7]) was 31%; in assay [1] (setting [8]), 66%; in assay [1] (at 50.0 µM), 88.1% (active); in assay [2] (setting [7]), 10%; in assay [2] (setting [8]), 62%; in assay [2] (at 50.0 µM), 90.7% (active). For the same molecule, the growth inhibition is 42% in assay [3] (setting [7]); 72% (active) in assay [3] (setting [8]); 92.1% (active) in assay [3] (at 50.0 µM); 35% in assay [4] (setting [7]); 58% in assay [4] (setting [8]); 85.8% (active) in assay [4] (at 50.0 µM). Also, the growth inhibition in assay [5] (setting [7]) was 37%; in assay [5] (setting [8]), 69%; in assay [5] (at 50.0 µM), 88.6% (active); in assay [6] (setting [7]) it was 26%; in assay [6] (setting [8]) it was 59%; in assay [6] (at 50.0 µM), 89.3% (active).

As to `Cc1noc(NS(=O)(=O)c2ccc(N=Nc3cc(N=Nc4ccc(S(=O)(=O)Nc5onc(C)c5C)cc4)c4c(NC(=O)C(Cl)Cl)cccc4c3O)cc2)c1C` (tested in a mixture with another compound), the growth inhibition was 96% (active) in assay [1] (setting [7]); 61% in assay [1] (setting [8]); 73% (active) in assay [1] (at 50.0 µM); 97% (active) in assay [2] (setting [7]); 57% in assay [2] (setting [8]); 74.5% (active) in assay [2] (at 50.0 µM). The growth inhibition in assay [3] (setting [7]) is 95% (active); in assay [3] (setting [8]), 63%; in assay [3] (at 50.0 µM), 75% (active); in assay [4] (setting [7]), 96% (active); in assay [4] (setting [8]), 65%; in assay [4] (at 50.0 µM), 63.4%. The growth inhibition was 95% (active) in assay [5] (setting [7]); 56% in assay [5] (setting [8]); 49.1% in assay [5] (at 50.0 µM); 88% (active) in assay [6] (setting [7]); 43% in assay [6] (setting [8]); 59.2% in assay [6] (at 50.0 µM).

For `COc1cc(C2C(C(=O)Nc3ccc(Cl)c(Cl)c3)=C(C)NC(C)=C2C(=O)Nc2ccc(Cl)c(Cl)c2)ccc1O`, the growth inhibition in assay [1] (setting [7]) was 19%; in assay [1] (setting [8]) it was 19%; in assay [1] (at 50.0 µM), 91% (active); in assay [2] (setting [7]), -4%; in assay [2] (setting [8]) it was -4%; in assay [2] (at 50.0 µM) it was 90.6% (active). For the same molecule, the growth inhibition in assay [3] (setting [7]) was 2%; in assay [3] (setting [8]) it was 2%; in assay [3] (at 50.0 µM), 88.7% (active); in assay [4] (setting [7]), 7%; in assay [4] (setting [8]), 7%; in assay [4] (at 50.0 µM), 88.8% (active). In addition, the growth inhibition in assay [5] (setting [7]) is 13%; in assay [5] (setting [8]), 13%; in assay [5] (at 50.0 µM), 91.2% (active); in assay [6] (setting [7]), 8%; in assay [6] (setting [8]), 8%; in assay [6] (at 50.0 µM), 89.5% (active).

On to `Nc1ccccc1SC(/C=C/NNC1=NC(c2ccccc2)C(c2ccccc2)=NN1)c1ccccc1` (configuration not stated), for which the growth inhibition in assay [1] (setting [7]) is 43%; in assay [1] (setting [8]), 43%; in assay [1] (at 50.0 µM), 93% (active); in assay [2] (setting [7]), 7%; in assay [2] (setting [8]) it was 7%; in assay [2] (at 50.0 µM) it was 93% (active). Further, the growth inhibition is 19% in assay [3] (setting [7]); 19% in assay [3] (setting [8]); 91.5% (active) in assay [3] (at 50.0 µM); 29% in assay [4] (setting [7]); 29% in assay [4] (setting [8]); 91.7% (active) in assay [4] (at 50.0 µM). Besides, the growth inhibition in assay [5] (setting [7]) is 30%; in assay [5] (setting [8]) it was 30%; in assay [5] (at 50.0 µM), 93.3% (active); in assay [6] (setting [7]), 11%; in assay [6] (setting [8]) it was 11%; in assay [6] (at 50.0 µM), 91.8% (active).

As to `O=C1Nc2c(Cl)cc(Cl)cc2/C1=N/N=C/c1ccco1`, the growth inhibition in assay [1] (setting [7]) is 24%; in assay [1] (setting [8]) it was 84% (active); in assay [1] (at 50.0 µM), 52.6%; in assay [2] (setting [7]) it was 26%; in assay [2] (setting [8]), 83% (active); in assay [2] (at 50.0 µM) it was 53.4%. Also, the growth inhibition in assay [3] (setting [7]) was 28%; in assay [3] (setting [8]) it was 68%; in assay [3] (at 50.0 µM), 67.3%; in assay [4] (setting [7]), 28%; in assay [4] (setting [8]), 74% (active); in assay [4] (at 50.0 µM), 63.2%. The growth inhibition in assay [5] (setting [7]) is 21%; in assay [5] (setting [8]), 83% (active); in assay [5] (at 50.0 µM) it was 55.4%; in assay [6] (setting [7]), 37%; in assay [6] (setting [8]), 94% (active); in assay [6] (at 50.0 µM) it was 89.2% (active).

Turning to `O=C(O)CCCCCCCCC(=O)CCl`, the growth inhibition in assay [1] (setting [7]) was 9%; in assay [1] (setting [8]), 97% (active); in assay [1] (at 50.0 µM), 98.8% (active); in assay [2] (setting [7]), 23%; in assay [2] (setting [8]) it was 99% (active); in assay [2] (at 50.0 µM) it was 99.5% (active). For the same molecule, the growth inhibition in assay [3] (setting [7]) is 29%; in assay [3] (setting [8]), 98% (active); in assay [3] (at 50.0 µM), 99% (active); in assay [4] (setting [7]), 14%; in assay [4] (setting [8]), 98% (active); in assay [4] (at 50.0 µM), 97.5% (active). In addition, the growth inhibition in assay [5] (setting [7]) is 48%; in assay [5] (setting [8]), 98% (active); in assay [5] (at 50.0 µM), 99.5% (active); in assay [6] (setting [7]) it was 38%; in assay [6] (setting [8]), 98% (active); in assay [6] (at 50.0 µM), 99.2% (active).

`S=C(S)NCCN1CCNC1=S`: the growth inhibition in assay [1] (setting [7]) was 10%; in assay [1] (setting [8]), 76% (active); in assay [1] (at 50.0 µM), 60.4%; in assay [2] (setting [7]) it was 5%; in assay [2] (setting [8]), 50%; in assay [2] (at 50.0 µM), 60.9%. The growth inhibition in assay [3] (setting [7]) is 5%; in assay [3] (setting [8]), 64%; in assay [3] (at 50.0 µM), 80% (active); in assay [4] (setting [7]), 2%; in assay [4] (setting [8]) it was 18%; in assay [4] (at 50.0 µM), -5.05%. Further, the growth inhibition was 14% in assay [5] (setting [7]); 95% (active) in assay [5] (setting [8]); 63.8% in assay [5] (at 50.0 µM); 7% in assay [6] (setting [7]); 78% (active) in assay [6] (setting [8]); 77.1% (active) in assay [6] (at 50.0 µM).

Turning to `Cc1cc(Br)c(NC(=O)CBr)cc1C`, the growth inhibition in assay [1] (setting [7]) is -1%; in assay [1] (setting [8]), 95% (active); in assay [1] (at 50.0 µM), 42.3%; in assay [2] (setting [7]), -3%; in assay [2] (setting [8]), 97% (active); in assay [2] (at 50.0 µM), 73.3% (active). The growth inhibition was -1% in assay [3] (setting [7]); 97% (active) in assay [3] (setting [8]); 72% (active) in assay [3] (at 50.0 µM); -2% in assay [4] (setting [7]); 94% (active) in assay [4] (setting [8]); 46.9% in assay [4] (at 50.0 µM). The growth inhibition is -1% in assay [5] (setting [7]); 96% (active) in assay [5] (setting [8]); 40.5% in assay [5] (at 50.0 µM); -2% in assay [6] (setting [7]); 96% (active) in assay [6] (setting [8]); 81.5% (active) in assay [6] (at 50.0 µM).

`CN(C)CC1CCC2=C(C1=O)C(c1ccc(Cl)c(Cl)c1)C1=C(CCC(CN(C)C)C1=O)O2` (configuration not stated): the growth inhibition in assay [1] (setting [7]) is 14%; in assay [1] (setting [8]) it was 11%; in assay [1] (at 50.0 µM), 75.5% (active); in assay [2] (setting [7]), -4%; in assay [2] (setting [8]), -13%; in assay [2] (at 50.0 µM) it was 49.9%. Moreover, the growth inhibition in assay [3] (setting [7]) was -5%; in assay [3] (setting [8]), 19%; in assay [3] (at 50.0 µM), 47.6%; in assay [4] (setting [7]), 6%; in assay [4] (setting [8]) it was -3%; in assay [4] (at 50.0 µM) it was -17.2%. Besides, the growth inhibition in assay [5] (setting [7]) was -5%; in assay [5] (setting [8]), 2%; in assay [5] (at 50.0 µM) it was 3.75%; in assay [6] (setting [7]), 4%; in assay [6] (setting [8]), 1%; in assay [6] (at 50.0 µM) it was 48.5%.
